Measured values: the supplement of paper PMC10849652
Of roughly 8,800 targets only a part is listed; those with a hit were picked by preference. About 0.5% of all pairs of compound and target were hits.

Compound: CS(=O)(=O)CCNCc1ccc(-c2ccc3ncnc(Nc4ccc(OCc5cccc(F)c5)c(Cl)c4)c3c2)o1 [lapatinib]
Assay: log2 fold change, soluble protein after heating vs DMSO (PISA); higher = thermal stabilisation; K562 lysate, 10 uM; active = over 0.2 and 3.5 SD of the protein, either way, in both replicates (recomputed)
How it was run: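 Quantification was by TMTpro 16plex LC-MS/MS with equalised channel sums, applied to the supernatant after 21,000xg for 90 min. Samples were crude K562 extract at 1 mg/mL protein in PBS pH 7.4 with 1 mM MgCl2, treated with 10 μM compound for 30 min, heated for 3 min across 48°C-58°C, pooled and brought to 0.5% NP-40 at 4°C. Values are log-two fold changes in thermal stability relative to solvent controls, from duplicates.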

UniProt Q13362, sequence (Q13362 whole entry, looked up): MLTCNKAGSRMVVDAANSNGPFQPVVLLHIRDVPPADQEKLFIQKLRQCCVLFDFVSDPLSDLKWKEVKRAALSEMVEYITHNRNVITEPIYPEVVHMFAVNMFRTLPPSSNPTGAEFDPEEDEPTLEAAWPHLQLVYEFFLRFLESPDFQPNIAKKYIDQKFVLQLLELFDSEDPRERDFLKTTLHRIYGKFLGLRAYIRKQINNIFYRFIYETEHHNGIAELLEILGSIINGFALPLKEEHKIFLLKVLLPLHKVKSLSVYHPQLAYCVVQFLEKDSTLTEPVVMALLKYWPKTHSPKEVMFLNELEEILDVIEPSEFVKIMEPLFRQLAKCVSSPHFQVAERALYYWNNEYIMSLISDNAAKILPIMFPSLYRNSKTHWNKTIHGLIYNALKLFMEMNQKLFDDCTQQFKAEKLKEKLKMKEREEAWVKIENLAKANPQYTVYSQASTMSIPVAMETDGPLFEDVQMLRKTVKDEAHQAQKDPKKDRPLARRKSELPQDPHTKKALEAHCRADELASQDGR
UniProt Q9H939, sequence (Q9H939 whole entry, looked up): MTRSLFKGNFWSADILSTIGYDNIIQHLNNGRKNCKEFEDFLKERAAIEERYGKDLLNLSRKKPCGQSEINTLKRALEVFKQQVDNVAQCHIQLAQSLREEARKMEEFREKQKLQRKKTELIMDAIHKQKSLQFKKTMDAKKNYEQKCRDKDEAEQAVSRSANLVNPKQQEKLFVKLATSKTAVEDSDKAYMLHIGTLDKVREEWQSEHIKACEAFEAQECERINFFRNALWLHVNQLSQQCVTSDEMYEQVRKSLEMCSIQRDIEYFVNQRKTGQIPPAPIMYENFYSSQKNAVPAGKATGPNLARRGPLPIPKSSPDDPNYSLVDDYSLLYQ
UniProt P48426, sequence (P48426 whole entry, looked up): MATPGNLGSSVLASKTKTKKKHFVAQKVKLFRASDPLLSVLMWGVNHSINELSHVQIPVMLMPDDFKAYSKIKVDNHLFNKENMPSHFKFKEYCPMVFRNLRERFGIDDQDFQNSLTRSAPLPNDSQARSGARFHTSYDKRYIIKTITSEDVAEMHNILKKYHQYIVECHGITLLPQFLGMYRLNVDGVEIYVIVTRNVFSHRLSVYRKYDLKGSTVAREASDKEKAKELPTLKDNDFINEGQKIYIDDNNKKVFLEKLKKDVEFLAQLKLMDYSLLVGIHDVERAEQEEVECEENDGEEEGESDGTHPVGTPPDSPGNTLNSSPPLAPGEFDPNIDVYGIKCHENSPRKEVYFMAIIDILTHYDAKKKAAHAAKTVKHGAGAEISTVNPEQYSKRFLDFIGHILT
UniProt P54278, sequence (P54278 whole entry, looked up): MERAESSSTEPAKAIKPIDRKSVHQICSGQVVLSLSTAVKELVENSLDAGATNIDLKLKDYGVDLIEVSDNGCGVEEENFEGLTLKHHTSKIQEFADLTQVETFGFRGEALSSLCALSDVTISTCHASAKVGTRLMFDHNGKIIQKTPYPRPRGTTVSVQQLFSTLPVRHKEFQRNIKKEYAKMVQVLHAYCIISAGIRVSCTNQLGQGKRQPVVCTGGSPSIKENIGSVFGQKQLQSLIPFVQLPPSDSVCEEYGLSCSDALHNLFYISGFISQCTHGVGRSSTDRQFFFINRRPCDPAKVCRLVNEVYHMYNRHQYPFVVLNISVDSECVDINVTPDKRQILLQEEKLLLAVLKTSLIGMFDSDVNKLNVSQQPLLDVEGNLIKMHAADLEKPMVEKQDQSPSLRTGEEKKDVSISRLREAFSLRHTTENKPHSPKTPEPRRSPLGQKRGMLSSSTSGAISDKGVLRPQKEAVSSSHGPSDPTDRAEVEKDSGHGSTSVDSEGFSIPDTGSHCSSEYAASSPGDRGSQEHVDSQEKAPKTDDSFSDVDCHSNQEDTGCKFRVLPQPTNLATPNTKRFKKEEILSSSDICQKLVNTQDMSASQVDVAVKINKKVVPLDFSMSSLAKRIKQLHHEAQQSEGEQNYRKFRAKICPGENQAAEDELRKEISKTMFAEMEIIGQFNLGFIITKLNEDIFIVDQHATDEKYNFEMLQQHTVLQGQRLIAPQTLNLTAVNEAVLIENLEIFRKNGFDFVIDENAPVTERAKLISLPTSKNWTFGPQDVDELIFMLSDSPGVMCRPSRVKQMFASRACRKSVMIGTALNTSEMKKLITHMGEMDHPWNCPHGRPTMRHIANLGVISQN
UniProt P07737, sequence (P07737 whole entry, looked up): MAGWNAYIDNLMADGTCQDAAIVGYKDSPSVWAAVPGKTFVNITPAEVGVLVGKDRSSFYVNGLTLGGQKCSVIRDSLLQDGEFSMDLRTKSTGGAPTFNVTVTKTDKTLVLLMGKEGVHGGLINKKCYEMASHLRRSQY
UniProt O15530, sequence (O15530 whole entry, looked up): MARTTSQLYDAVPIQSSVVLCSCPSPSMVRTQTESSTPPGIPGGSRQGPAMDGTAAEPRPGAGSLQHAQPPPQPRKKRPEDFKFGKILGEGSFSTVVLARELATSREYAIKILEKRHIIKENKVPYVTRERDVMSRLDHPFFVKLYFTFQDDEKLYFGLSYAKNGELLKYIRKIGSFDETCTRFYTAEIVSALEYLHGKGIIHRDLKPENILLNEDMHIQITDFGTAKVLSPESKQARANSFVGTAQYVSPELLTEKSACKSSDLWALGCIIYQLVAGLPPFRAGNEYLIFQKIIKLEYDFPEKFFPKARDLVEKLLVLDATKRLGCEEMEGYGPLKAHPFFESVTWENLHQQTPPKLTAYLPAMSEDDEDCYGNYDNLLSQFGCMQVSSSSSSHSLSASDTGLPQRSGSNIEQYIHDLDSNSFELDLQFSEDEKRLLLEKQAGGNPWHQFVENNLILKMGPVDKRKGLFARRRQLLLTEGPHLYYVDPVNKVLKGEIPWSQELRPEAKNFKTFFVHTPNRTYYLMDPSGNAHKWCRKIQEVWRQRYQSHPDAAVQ
UniProt Q9Y606, sequence (Q9Y606 whole entry, looked up): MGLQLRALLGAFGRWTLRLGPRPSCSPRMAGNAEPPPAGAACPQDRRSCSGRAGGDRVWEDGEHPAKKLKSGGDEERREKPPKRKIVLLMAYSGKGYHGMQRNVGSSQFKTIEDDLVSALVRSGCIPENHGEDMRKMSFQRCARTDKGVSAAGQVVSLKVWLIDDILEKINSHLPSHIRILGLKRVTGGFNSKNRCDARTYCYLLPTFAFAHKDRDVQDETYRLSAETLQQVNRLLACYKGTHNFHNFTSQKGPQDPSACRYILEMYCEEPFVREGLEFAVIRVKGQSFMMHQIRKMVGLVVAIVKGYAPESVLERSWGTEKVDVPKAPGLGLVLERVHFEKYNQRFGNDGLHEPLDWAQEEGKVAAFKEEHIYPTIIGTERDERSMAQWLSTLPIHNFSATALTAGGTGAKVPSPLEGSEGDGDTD
UniProt Q29RF7, sequence (Q29RF7 whole entry, looked up): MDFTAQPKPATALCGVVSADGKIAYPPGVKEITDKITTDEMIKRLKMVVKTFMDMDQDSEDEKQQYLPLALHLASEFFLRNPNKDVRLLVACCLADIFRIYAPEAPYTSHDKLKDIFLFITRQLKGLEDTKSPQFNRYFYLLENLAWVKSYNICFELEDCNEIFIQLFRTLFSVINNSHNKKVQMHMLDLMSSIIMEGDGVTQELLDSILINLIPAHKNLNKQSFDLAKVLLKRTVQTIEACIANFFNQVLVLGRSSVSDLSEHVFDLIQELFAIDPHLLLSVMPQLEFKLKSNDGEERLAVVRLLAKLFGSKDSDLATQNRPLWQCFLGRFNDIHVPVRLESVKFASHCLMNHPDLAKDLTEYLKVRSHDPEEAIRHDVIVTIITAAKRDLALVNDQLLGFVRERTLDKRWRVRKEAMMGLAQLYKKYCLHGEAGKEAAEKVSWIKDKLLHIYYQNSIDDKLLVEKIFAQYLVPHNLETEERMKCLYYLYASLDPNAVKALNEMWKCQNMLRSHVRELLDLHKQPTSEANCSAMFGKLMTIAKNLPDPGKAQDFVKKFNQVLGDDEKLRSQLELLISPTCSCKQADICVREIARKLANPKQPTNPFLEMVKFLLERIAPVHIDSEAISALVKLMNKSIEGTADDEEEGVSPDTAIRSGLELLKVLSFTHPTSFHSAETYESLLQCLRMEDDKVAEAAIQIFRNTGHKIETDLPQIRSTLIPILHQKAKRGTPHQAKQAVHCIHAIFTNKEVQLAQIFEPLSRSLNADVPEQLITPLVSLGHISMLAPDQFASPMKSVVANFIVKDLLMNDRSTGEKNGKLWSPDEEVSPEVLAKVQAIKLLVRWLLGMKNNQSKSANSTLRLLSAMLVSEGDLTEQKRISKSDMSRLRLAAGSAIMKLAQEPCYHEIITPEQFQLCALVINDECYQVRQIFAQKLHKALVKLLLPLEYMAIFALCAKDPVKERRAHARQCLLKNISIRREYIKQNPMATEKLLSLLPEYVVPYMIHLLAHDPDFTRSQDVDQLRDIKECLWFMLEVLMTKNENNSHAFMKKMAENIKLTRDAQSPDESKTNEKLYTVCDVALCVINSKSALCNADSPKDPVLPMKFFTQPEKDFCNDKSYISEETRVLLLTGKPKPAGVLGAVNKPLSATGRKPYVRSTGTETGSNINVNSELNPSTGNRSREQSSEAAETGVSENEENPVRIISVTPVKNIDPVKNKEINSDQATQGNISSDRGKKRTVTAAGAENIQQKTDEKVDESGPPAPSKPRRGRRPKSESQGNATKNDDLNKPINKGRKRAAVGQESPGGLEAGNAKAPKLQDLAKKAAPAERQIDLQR
UniProt Q8TCD6, sequence (Q8TCD6 whole entry, looked up): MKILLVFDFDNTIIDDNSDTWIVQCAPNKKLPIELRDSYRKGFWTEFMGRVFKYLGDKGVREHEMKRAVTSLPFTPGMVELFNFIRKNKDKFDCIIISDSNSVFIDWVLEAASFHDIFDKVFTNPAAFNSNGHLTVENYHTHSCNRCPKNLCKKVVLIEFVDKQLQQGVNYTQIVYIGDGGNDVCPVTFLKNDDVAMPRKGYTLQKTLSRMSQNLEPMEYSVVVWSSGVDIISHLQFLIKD

log2 fold change, inactive:
PUS1 (UniProt Q9Y606) -0.042
PTPN23 (UniProt Q9H3S7) 0.003
PDCD6IP (UniProt Q8WUM4) -0.006
PMS2 (UniProt P54278) 0.016
PSTPIP2 (UniProt Q9H939) 0.009
PUM1 isoform 3 (UniProt Q14671) 0.004
PICALM (UniProt Q13492) 0.012
PTPN1 (UniProt P18031) -0.022
PPP2R5C isoform 5 (UniProt Q13362) -0.03
POLD3 (UniProt Q15054) 0.03
PIP4K2A (UniProt P48426) -0.04
PDS5A (UniProt Q29RF7) -0.024
PFN1 (UniProt P07737) 0.01
PLXNB2 (UniProt O15031) -0.033
PFAS (UniProt O15067) -0.01
PITRM1 isoform 2 (UniProt Q5JRX3) -0.001
PPP1R8 (UniProt Q12972) 0.025
PLEKHF1 (UniProt Q96S99) -0.022
PRKACB isoform 2 (UniProt P22694) -0.063
PIP4K2C (UniProt Q8TBX8) -0.043
PDPK1 (UniProt O15530) -0.04
PIK3C3 (UniProt Q8NEB9) -0.066
PHOSPHO2 (UniProt Q8TCD6) -0.043
